Measured values reported in PubChem BioAssay (NCI).
Values joined by “and” are separate entries in the source; they are usually repeats but may differ in a detail not shown here. Equal values may be shown once. Compounds without any hit were thinned out: in the full panel of roughly 79,000, 15% have a hit. A structure can be active in one record and inactive in another. Active and inactive are the calls of the source. Rule as the data show it: active = growth inhibition above about 70%; inactive = the rest.

What was measured:
[1] = NCI Yeast Anticancer Drug Screen. Data for the rad50 strain (AID 155);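 also: 0% = growth of vehicle-only cultures of the same strain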; settings: S. cerevisiae rad50 strain growth inhibition, stronger effect = higher value
Outline: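 A DNA repair-deficient yeast mutant serves as the test organism; compound-induced growth inhibition is calculated against vehicle-treated cells.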

[2] = NCI Yeast Anticancer Drug Screen. Data for the mec2-1 strain (AID 157); settings: S. cerevisiae mec2-1 strain, stronger effect = higher value
Outline: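 Test agents were screened against the mec2-1 yeast strain, with defined DNA repair or cell cycle alteration. Growth was scored as inhibition against vehicle-only controls.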

[3] = NCI Yeast Anticancer Drug Screen. Data for the sgs1 mgt1 strain (AID 161);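 also: 0% = growth of cultures given vehicle only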; settings: S. cerevisiae sgs1 mgt1 strain, stronger effect = higher value
Outline: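 Inhibition of yeast growth, normalised to vehicle-treated controls, is reported for a strain bearing genetic alterations in DNA damage repair.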

[4] = NCI Yeast Anticancer Drug Screen. Data for the cln2 rad14 strain (AID 165);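 also: 0% = growth equal to vehicle treated cultures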; settings: S. cerevisiae cln2 rad14 strain, stronger effect = higher value
Outline: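 Growth of compound-exposed yeast (cln2 rad14 genotype) measured and expressed as inhibition relative to vehicle.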

[5] = NCI Yeast Anticancer Drug Screen. Data for the bub3 strain (AID 167); settings: S. cerevisiae bub3 mutant strain, stronger effect = higher value
Outline: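 Inhibition values come from growth of compound-treated mutant yeast normalised to vehicle-treated controls.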

[6] = NCI Yeast Anticancer Drug Screen. Data for the mlh1 rad18 strain (AID 175); settings: S. cerevisiae mlh1 rad18 strain growth inhibition, stronger effect = higher value
Outline: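 In this whole-cell yeast screen, a strain with altered DNA damage repair is challenged with compound, and its growth is measured against matched vehicle-treated controls.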

[7] = at 5.0 µM (retest, dose inferred, filed as 0.5)
[8] = at 50.0 µM (retest, dose inferred, filed as 5.0)

Measured: growth inhibition

C[Si]1(C)CN(CCN)C[Si](C)(C)O1
inactive: [1]; [7] 3% | [1]; [8] 2% | [1]; at 50.0 µM -3.85% and 55.5% | [2]; [7] 1% | [2]; [8] 9% | [2]; at 50.0 µM 4.25% and 49.5% | [3]; [7] 2% | [3]; [8] 0% | [4]; [7] 2% | [4]; [8] -3% | [4]; at 50.0 µM -20.3% and 45% | [5]; [7] -2% | [5]; [8] -4% | [5]; at 50.0 µM -3.65% and 68.4% | [6]; [7] 0% | [6]; [8] -2% | [6]; at 50.0 µM -1.3% and 62.6%
-15.4% (inactive) and 76.5% (active): [3]; at 50.0 µM

C=C[C@]1(C)C=C2C(O)CC3C(C)(C)CCC[C@]3(CO)C2CC1 (stereo partly specified)
active: [1]; [8] 99% | [1]; at 50.0 µM 99.2% | [2]; [8] 100% | [2]; at 50.0 µM 99.6% | [3]; [8] 97% | [3]; at 50.0 µM 99.5% | [4]; [8] 99% | [4]; at 50.0 µM 99.3% | [5]; [8] 99% | [5]; at 50.0 µM 99.5% | [6]; [8] 99% | [6]; at 50.0 µM 99.2%
inactive: [1]; [7] 8% | [2]; [7] 13% | [3]; [7] 17% | [4]; [7] 13% | [5]; [7] 4% | [6]; [7] 26%

CC(=O)OCC1OC(n2c(C)c(C(C)=O)c(-c3ccco3)c(C#N)c2=S)C(OC(C)=O)C(OC(C)=O)C1OC(C)=O (stereo unspecified)
-4.95% (inactive) and 74.4% (active): [3]; at 50.0 µM
inactive: [1]; [7] -7% | [1]; [8] -3% | [1]; at 50.0 µM -9.45% and 32.2% | [2]; [7] 2% | [2]; [8] 1% | [2]; at 50.0 µM -26.9% and 56.2% | [3]; [7] 2% | [3]; [8] 13% | [4]; [7] 6% | [4]; [8] 22% | [4]; at 50.0 µM -13.6% and 40.8% | [5]; [7] -4% | [5]; [8] 9% | [5]; at 50.0 µM -25.4% and 42.4% | [6]; [7] -29% | [6]; [8] 12% | [6]; at 50.0 µM 3.55% and 45%

O=[N+]([O-])c1ccc(Cl)c(C2CC(c3cccc4ccccc34)=Nc3ccccc3S2)c1 (stereo unspecified)
active: [2]; at 50.0 µM 83%
inactive: [1]; [7] 0% | [1]; [8] 0% | [1]; at 50.0 µM 31.1% | [2]; [7] 0% | [2]; [8] 2% | [3]; [7] 2% | [3]; [8] 12% | [3]; at 50.0 µM 30.6% | [4]; [7] -1% | [4]; [8] 0% | [4]; at 50.0 µM 43.2% | [5]; [7] 2% | [5]; [8] 7% | [5]; at 50.0 µM 35.2% | [6]; [7] -1% | [6]; [8] 6% | [6]; at 50.0 µM 58.3%

O=S(=O)(CC(Cl)c1ccccc1)c1nc2ccccc2s1 (stereo unspecified)
active: [2]; at 50.0 µM 79.1% | [3]; at 50.0 µM 72.7% | [5]; at 50.0 µM 71.4%
inactive: [1]; [7] -7% | [1]; [8] -7% | [1]; at 50.0 µM 69.5% | [2]; [7] 2% | [2]; [8] 2% | [3]; [7] 9% | [3]; [8] 9% | [4]; [7] -14% | [4]; [8] -14% | [4]; at 50.0 µM 43.2% | [5]; [7] -30% | [5]; [8] -30% | [6]; [7] -13% | [6]; [8] -13% | [6]; at 50.0 µM 47%

CC(=O)/C(=C\c1ccc(Cl)c(Cl)c1)C(=O)CCN(C)C
active: [6]; at 50.0 µM 74.2% and 72.2%
78.2% (active) and 42.8% (inactive): [2]; at 50.0 µM
inactive: [1]; [7] 13% and 6% | [1]; [8] 42% and 30% | [1]; at 50.0 µM 49.2% and 56% | [2]; [7] 13% and -8% | [2]; [8] 43% and 26% | [3]; [7] 22% and 9% | [3]; [8] 45% and 50% | [3]; at 50.0 µM 58.6% and 63.7% | [4]; [7] 19% and 16% | [4]; [8] 17% and 21% | [4]; at 50.0 µM 18.8% and 41.1% | [5]; [7] 5% and 18% | [5]; [8] 41% and 42% | [5]; at 50.0 µM 58% and 58.1% | [6]; [7] 20% and 8% | [6]; [8] 50% and 49%

COc1ccc(/C=C2\CCCC(CN(C)C)C2=O)cc1 (stereo unspecified)
inactive: [1]; [7] -1% | [1]; [8] 8% | [1]; at 50.0 µM 65.4% | [2]; [7] -20% | [2]; [8] 13% | [3]; [7] -31% | [3]; [8] -3% | [4]; [7] -32% | [4]; [8] 9% | [4]; at 50.0 µM 57.4% | [5]; [7] -48% | [5]; [8] 23% | [6]; [7] -22% | [6]; [8] 5%
active: [2]; at 50.0 µM 78.8% | [3]; at 50.0 µM 86.2% | [5]; at 50.0 µM 81.8% | [6]; at 50.0 µM 84.7%

CN1CCN(CCCN2c3ccccc3Sc3ccc(C(F)(F)F)cc32)CC1
active: [1]; [8] 98% and 94% | [1]; at 50.0 µM 98.8% and 83.9% | [2]; [8] 98% and 70% | [2]; at 50.0 µM 99.2% and 83.9% | [3]; [8] 95% and 73% | [3]; at 50.0 µM 99.2% and 84.9% | [4]; [8] 84% and 78% | [4]; at 50.0 µM 98% and 84.7% | [5]; [8] 98% and 95% | [5]; at 50.0 µM 99.2% and 86.2% | [6]; [8] 99% and 96% | [6]; at 50.0 µM 99.6%
inactive: [1]; [7] -13% and -1% | [2]; [7] -9% and -29% | [3]; [7] -7% and 0% | [4]; [7] -31% and 3% | [5]; [7] -13% and -27% | [6]; [7] -8% and -9%

Oc1ccc2ccccc2c1Cc1c(O)ccc2ccccc12
inactive: [1]; [7] -1% | [2]; [7] 11% | [2]; at 50.0 µM 29.8% and 22.7% | [3]; [7] 7% | [3]; [8] 53% | [4]; [7] -25% | [5]; [7] -6% | [5]; at 50.0 µM 16.2% and 48.6% | [6]; [7] -8%
44.1% (inactive) and 99.5% (active): [3]; at 50.0 µM
33% (inactive) and 99.2% (active): [1]; at 50.0 µM
21.6% (inactive) and 97.8% (active): [4]; at 50.0 µM
active: [1]; [8] 86% | [2]; [8] 96% | [4]; [8] 95% | [5]; [8] 95% | [6]; [8] 89%
16.4% (inactive) and 99.3% (active): [6]; at 50.0 µM

Cc1c(N)nc(C(CC(N)=O)NCC(N)C(N)=O)nc1C(=O)NC(C(=O)NC(C)C(O)C(C)C(=O)NC(C(=O)NCCc1nc(-c2nc(C(=O)NCCCNCCCCN)cs2)cs1)C(C)O)C(OC1OC(CO)C(O)C(O)C1OC1OC(CO)C(O)C(OC(N)=O)C1O)c1cnc[nH]1 (stereo unspecified)
inactive: [2]; [7] 37% | [4]; [7] 65%
active: [1]; [7] 92% | [1]; [8] 98% | [1]; at 50.0 µM 99% and 88.6% | [2]; [8] 98% | [2]; at 50.0 µM 99.2% and 88.1% | [3]; [7] 77% | [3]; [8] 98% | [3]; at 50.0 µM 99% and 88.2% | [4]; [8] 98% | [4]; at 50.0 µM 97.7% and 86.5% | [5]; [7] 76% | [5]; [8] 98% | [5]; at 50.0 µM 99% and 87.9% | [6]; [7] 94% | [6]; [8] 98% | [6]; at 50.0 µM 98.9% and 90%

O=C1C=C(O)c2ccccc2C1=O.[Ag]
active: [1]; [7] 99% | [1]; [8] 99% | [1]; at 50.0 µM 88.8% and 99.5% | [2]; [7] 100% | [2]; [8] 99% | [2]; at 50.0 µM 75% and 99.5% | [3]; [7] 99% | [3]; [8] 99% | [3]; at 50.0 µM 96.4% and 99.4% | [4]; [7] 100% | [4]; [8] 99% | [5]; [7] 99% | [5]; [8] 99% | [5]; at 50.0 µM 86.3% and 99.3% | [6]; [7] 99% | [6]; [8] 99% | [6]; at 50.0 µM 87.5% and 99.2%
66.2% (inactive) and 99% (active): [4]; at 50.0 µM

COc1cc(O)c2c(c1)C(=O)c1cc3c(c(O)c1C2=O)C(OC1OC(C)C(OC)C(O)C1OC)C(OC)C(C)(O)C3=O (stereo unspecified)
inactive: [2]; [7] 24% | [3]; [7] 20% | [4]; [7] 22% | [5]; [7] -6% | [6]; [7] 29%
active: [1]; [7] 81% | [1]; [8] 98% | [1]; at 50.0 µM 98.8% and 90.6% | [2]; [8] 98% | [2]; at 50.0 µM 99.2% and 93% | [3]; [8] 98% | [3]; at 50.0 µM 99.5% and 92.3% | [4]; [8] 98% | [4]; at 50.0 µM 98.3% and 89.2% | [5]; [8] 98% | [5]; at 50.0 µM 99% and 90.5% | [6]; [8] 96% | [6]; at 50.0 µM 99.2% and 90.9%
